# tim10-1 inh: growth inhibitors of tim10-1 mutant yeast. 2.2% of 330,000 active. S. cerevisiae tim10-1 ts strain growth, BacTiter-Glo, 24 h. inhibition, % at 20 µM;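 active means inhibition of at least 40%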;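 further: mutant grown at 25 °C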
# tim23-1 inh: inhibits growth of tim23-1 mutant yeast. S. cerevisiae tim23-1 growth, BacTiter-Glo luminescence, 24 h. inhibition, % at 20 µM. 1.3% of 330,000 active. AID 463212;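 active means growth inhibition of the mutant yeast at or above 50%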;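 further: temperature-sensitive mutant grown at 25 °C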
# MPTP block: blocks calcium-induced mitochondrial swelling; inhibition, % at 10 µM; 1.4% of 360,000 active; isolated mouse mitochondria, Ca2+ swelling absorbance, 30 min; AID 602449;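 active means inhibition of 50% or more, scaled per plate between neutral and stimulator controls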
# Mdm2-MdmX inh: human Mdm2/MdmX binding inhibition; O15151+Q00987; SaOS-2 split-luciferase Mdm2/MdmX complementation, luminescence; inhibition, % at 8 µM; 3% of 330,000 active; AID 485346;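 active means inhibition of at least 50% at 8 µM in the primary screen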
# TIM10 inh: inhibits growth of TIM10 yeast strain; 1.4% of 330,000 active; AID 463195; S. cerevisiae TIM10 strain growth, BacTiter-Glo luminescence, 24 h; inhibition, % at 10 µM;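 active means inhibition of 40% or more at the single tested concentration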;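 further: wild-type TIM10 isogenic control strain grown at permissive 25 °C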
# Mdm2 MdmX conf: confirmation of human Mdm2/MdmX interaction inhibitors; shares compounds with Mdm2-MdmX inh; Mdm2-MdmX binding, luminescent assay; inhibition, % at 8 µM; 55% of 10,000 active; AID 489028; in the data active means inhibition above about 40%
# FLuc counter: inhibits full-length luciferase, flagging false Mdm2/MdmX hits. shares compounds with Mdm2-MdmX inh. SaOS-2 full-length luciferase counterscreen, luminescence. inhibition, % at 8 µM. 77% of 6,200 active. AID 504607;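 active means mean inhibition at 8 µM reaching about 37%, which flags the compound as non-specific, limit read from the data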;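 further: p53-null SaOS-2 cells with luciferase driven by a doxycycline-inducible promoter; compound on cells about two nights before reading with doxycycline added after day one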
# Hits are given with their value; i = inactive; nt = not tested or not shown. An excerpt weighted towards active compounds, which were near 6.3% of everything screened.
SMILES,tim10-1 inh,tim23-1 inh,MPTP block,Mdm2-MdmX inh,TIM10 inh,Mdm2 MdmX conf,FLuc counter
Cc1cccc(C)c1NC(=O)C(c1cc2ccccc2o1)N1CCC(c2ccccc2)CC1 (centres undefined),nt,nt,i,nt,nt,nt,nt
CCOc1ccc(/C=C/C(O)=C2/C(=O)NC3(C)CC2c2ccccc2O3)cc1OC (centres undefined),i,i,i,83,i,90,i
CCCCN(C)c1c(C)nc2ccc(C(=O)NCCCn3ccnc3)cn12,nt,nt,i,nt,nt,nt,nt
C=CCC[C@H](Cc1ccc(F)cc1)C(=O)OC[C@H](Cc1c[nH]c2ccccc12)NC(=O)[C@@H](CC=C)CC(=O)N[C@@H](CO)Cc1ccccc1,i,i,i,77,i,42,49
CNc1ccc2ncc(-c3ccccc3NC(C)=O)n2n1,nt,nt,i,nt,nt,nt,nt
Cc1cc2nc(NCCCO)n(CC(=O)c3cc(C(C)(C)C)c(O)c(C(C)(C)C)c3)c2cc1C,i,i,i,98,i,64,41
O=C1c2ccccc2C(c2nnnn2C2CCCCC2)N1CCc1ccc(O)cc1 (centres undefined),nt,nt,i,nt,nt,nt,nt
C=CC[C@@H](CC(=O)N(CCO)Cc1ccccc1)C(=O)NC[C@H](OC(=O)[C@@H](CC=C)Cc1ccc(F)cc1)c1ccccc1,i,i,i,85,i,71,49
Cc1ccc(-c2[nH][nH]c(=O)c(=O)c2N=Nc2ccccc2)cc1,i,i,i,61,i,i,nt
Cc1[nH]nc(-c2ccc(OCc3cnn(-c4ccccc4)c3)c(C)c2O)c1Oc1ccccc1,i,i,i,56,i,51,53
Cc1cc(NC(=O)Cn2cnc3c(nnn3-c3ccc(C)c(Cl)c3)c2=O)no1,i,i,i,i,i,nt,nt
CNC[C@H]1Oc2cc(Br)ccc2S(=O)(=O)N([C@H](C)CO)C[C@H]1C,nt,nt,i,nt,nt,nt,nt
CC(=Nc1ccc(C)cc1)c1sc2ccccc2c1O,i,i,i,i,i,nt,nt
CN(C)c1ccc(C(=O)c2ccc(N(C)C)c3ccccc23)cc1,i,i,i,56,i,50,181
Cc1cc(C)c2cc(C#N)c(NCCCNC(=O)c3cccnc3)nc2c1,nt,nt,i,nt,nt,nt,nt
Cc1nn(C(C)C)c(C)c1CN1CCC(C(=O)Nc2cccc(-c3cccc(F)c3)c2)CC1,i,i,i,78.5,i,51.5,62.1
COc1ccc(Nc2oc(COc3ccc(OC)cc3)nc2C#N)cc1,i,i,i,63,i,80,59
COC(=O)c1c(C)[nH]c(C(=O)OCC(=O)N(CC(C)C)c2c(N)n(Cc3ccccc3)c(=O)[nH]c2=O)c1C,i,i,i,i,i,nt,nt
Oc1cc(-c2ccc(N3CCCCC3)nc2)cc2cccnc12,i,i,i,98,i,97,50
Cc1ccc2c(c1)N(C)/C(=C/c1cccc[n+]1C)S2,i,i,i,79,i,74,64
Cc1nnc(N2CCCC(C(=O)NCc3ccc(OC(C)C)cc3)C2)c2nn(-c3ccccc3)c(C)c12 (centres undefined),i,i,i,52,i,i,nt
CCc1cccc(NC(=O)COC(=O)CSc2ccc(C)cc2)c1,nt,nt,i,nt,nt,nt,nt
Cc1cn([C@H]2C[C@H](O)[C@@H](/C=C/C(=O)NCCc3ccc(S(N)(=O)=O)cc3)O2)c(=O)[nH]c1=O,nt,nt,i,nt,nt,nt,nt
N#Cc1cc([N+](=O)[O-])ccc1Oc1cccc(/C=N/NC(=O)c2cccc(Cl)c2)c1,i,i,i,62,i,i,nt
O=C(N/C(=C/c1cccc(Br)c1)C(=O)N1CCCCC1)c1ccco1,nt,nt,i,nt,nt,nt,nt
SMILES,tim10-1 inh,tim23-1 inh,MPTP block,Mdm2-MdmX inh,TIM10 inh,Mdm2 MdmX conf,FLuc counter
N#CC1=C(N)OC2=C(CC/C2=C\c2ccccc2Cl)C1c1ccccc1Cl (centres undefined),i,i,i,66.3,i,i,nt
Cc1cccc(C)c1NC(=O)C1(C)CSCC(=O)N1CCCn1ccnc1 (centres undefined),nt,nt,i,nt,nt,nt,nt
CC(C)CC1C(=O)N(Cc2cn(Cc3ccco3)nn2)CCS(=O)(=O)N1Cc1ccc(-c2ccc(F)cc2)cc1 (centres undefined),nt,nt,i,nt,nt,nt,nt
COC(=O)C1=C(C)N(Cc2ccccc2)C(=NCc2ccccc2)N[C@H]1c1ccccc1,i,i,i,91,i,i,nt
Cc1n[nH]c(=S)n1/N=C/c1ccc(OCc2ccc(Cl)cc2)cc1,i,i,i,i,i,nt,nt
Cc1ccc(NC(=S)N/C(=N/S(=O)(=O)c2ccccc2)c2ccccc2)cc1,i,i,i,i,i,nt,nt
CC(C)CN1C(=O)CN(S(C)(=O)=O)CC1(C)C(=O)Nc1ccc2c(c1)OCCO2 (centres undefined),nt,nt,i,nt,nt,nt,nt
O=C(c1ccc(Cl)c(S(=O)(=O)N2CCc3ccccc32)c1)N1CCN(c2ccccc2O)CC1,i,i,i,54,i,i,nt
COc1cccc(N=Nc2ccc3cccnc3c2O)c1,i,i,i,90.8,i,90.4,i
COCCN=c1scc(-c2ccco2)n1/N=C/c1ccc(O)c(O)c1O,i,i,i,i,i,nt,nt
Cc1c(CCOC(=O)c2ccccc2)sc[n+]1CC(=O)c1ccc(Br)cc1,i,i,i,i,i,nt,nt
COC(=O)C1=C(C)N(Cc2ccccc2)C(=NCc2ccccc2)N[C@H]1c1cccc(F)c1,i,i,i,74,i,i,47
NC1=NC2(CCCCC2)N=C(Nc2ccc(F)cc2F)N1,i,i,i,i,i,nt,nt
C=CCn1c(SCC(=O)NCc2ccco2)nc2sc3c(c2c1=O)CCCC3,i,i,i,i,i,nt,nt
Oc1ccc(/C=N/Nc2nc(N3CCCCCC3)nc(N3CCCCCC3)n2)c(O)c1,i,i,i,66,i,i,nt
O=C(CN1C(=O)S/C(=C\c2cccc(Cl)c2)C1=O)NC1C=CS(=O)(=O)C1 (centres undefined),i,i,i,57,i,i,nt
COc1ccc(-n2c(/C=C3\C(=O)N(C)c4ccccc43)nc3ccccc3c2=O)cc1,i,i,i,61,i,i,nt
COc1ccc(Cn2c(=O)[nH]c3cc(C(=O)NCc4ccc5c(c4)OCO5)ccc3c2=O)cc1,i,i,i,65.0,i,i,nt
N/C(=N\c1nc(CSc2ccccn2)cc(=O)[nH]1)Nc1ccc(Cl)cc1Cl,i,i,i,64,i,i,nt
Clc1ccc2c(c1)C(C1=NCCN1)c1ccccc1CS2 (centres undefined),i,i,i,50.9,i,52.6,47.5

# Assay outcomes: PubChem, Sanford-Burnham Center for Chemical Genomics
